Source: PubChem (University of Kansas High Throughput Screening Laboratory)
A selection: hits, their analogues and other compounds. The true share with any hit is near 3.5%.
Pf apPOL block – Pf-apPOL DNA polymerase inhibition; inhibition, % at 10 µM; Recombinant Pf-apPOL, molecular beacon fluorescence, 1.5 h; 210,000 tested, 0.25% active
mHTT CaM bind – disrupts binding of mutant huntingtin to calmodulin; 190,000 tested, 3.6% active; P42858; AlphaScreen His-mHTT/GST-CaM binding, luminescence; inhibition, % at 15 µM;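 further: 0% = both proteins with DMSO and 100% = one protein alone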
Starred values were filed as active, the others as inactive; i = inactive; / = no result shown; ! = not active in a repeat. No stated cut-off is given here; in the data, active means inhibition above about 50%; inactive means the rest.

SMILES | Pf apPOL block | mHTT CaM bind
CN1CCC23CCCCC2C1Cc1ccc(O)cc13 (stereo not drawn) | 1.6 | /
Cc1cccc(-n2c(/C=C/c3cccnc3)nc3ccccc3c2=O)c1 | -9.2 | 100.2*
Cc1cccc(N2CCN(CCc3ccccc3)CC2)c1C | -2.2 | 100.2*
COc1cccc(-n2c(/C=C/c3ccc(O)c(O)c3)nc3ccccc3c2=O)c1 | -4.2 | 69.6*
CCCCc1ccc(C=C(C#N)C#N)s1 | / | 11.9
CC1N=C(c2ccccc2)c2ccccc2N(CC(=O)Nc2ccc(F)cc2Cl)C1=O (stereo not drawn) | -18.9 | 5.0
COc1cc(Br)cc(/C=C/[N+](=O)[O-])c1O | -0.8 | 71.9*
COc1cc(C=C2C(=O)NC(=O)NC2=O)ccc1OCC(=O)O | -1.4 | 4.0
Cc1cccc(CC(=O)N2CCCN(C3CCN(Cc4ccc(F)cc4)C3=O)CC2)c1 (stereo not drawn) | 1.4 | 86.2*
CN1CC(CO)C=C2c3cccc4[nH]cc(c34)CC21 (stereo not drawn) | -0.5 | /
O=C(O)C1Cc2cc(C(F)(F)F)ccc2N2CCCCC12 (stereo not drawn) | 2.6 | 50.4*
CCOc1ccc(CN2CCN(c3ccc(F)cc3)CC2)cc1 | -8.0 | -0.9
c1ccc(Oc2ccc3[nH]cc(CCN4CC4)c3c2)cc1 | / | 71.9*
COc1ccc(N2CCN(Cc3ccc(Cl)c(Cl)c3)CC2)cc1 | -5.0 | 65.0*
NCCc1c[nH]c2ccccc12 | 4.3 | /
O=C(CN1CCN(c2ccc(F)cc2)CC1)Nc1ccc(Cl)cc1C(=O)c1ccccc1 | -1.0 | 72.4*
COc1ccc2c(c1)C1(CCN(C(=O)Cc3ccccc3Cl)C1)C(=O)N2 (stereo not drawn) | -4.0 | 21.2
COc1cc(CN2CCN(c3cccc(Cl)c3)CC2)cc(I)c1O | -5.6 | 57.8*
O=[N+]([O-])c1cc2nonc2c2n[nH]nc12 | / | 10.3
CC1N=C(c2ccccc2)c2ccccc2N(CC(=O)Nc2cccc(Cl)c2)C1=O (stereo not drawn) | -11.2 | 22.0
C#CCOc1c(I)cc(/C=C/[N+](=O)[O-])cc1OC | 0.2 | 13.5
CCC(=O)N1N=C2C3CCN(CC3)C2C1c1cccc(OC)c1OC (stereo not drawn) | -8.1 | -4.4
Cc1noc(C2CCNCC2)n1 | / | -3.5
COc1cc([N+](=O)[O-])ccc1NC(=O)c1cccn(Cc2cccc(C(F)(F)F)c2)c1=O | 3.6 | 4.5
Cc1ccc(C(=O)N2CCN(/C(N)=N/[N+](=O)[O-])CC2)cc1[N+](=O)[O-] | -1.7 | i
SMILES | Pf apPOL block | mHTT CaM bind
Cc1cccc(-n2c(-c3cccnc3)nc3ccccc3c2=O)c1 | -9.7 | 100.0*
NCCc1c[nH]c2ccc(OCc3ccccc3)cc12 | 2.6 | 80.1*!
COc1ccc(Cl)cc1NC(=O)C1c2ccccc2C(=O)N2CCCCC12 (stereo not drawn) | -4.6 | 2.0
O=c1c2cc3c(=O)n(CCS(=O)(=O)F)c(=O)c3cc2c(=O)n1CCS(=O)(=O)F | -4.2 | -1.0
O=[N+]([O-])c1ccc(N2CCCCC2)c2nonc12 | -121.9 | /
C[S+](C)c1c(O)n(-c2ccccc2)c(=O)[nH]c1=O | -2.8 | -6.5
CCC(C)NC(=O)c1ccc(N2CC3CC(C2)c2cccc(=O)n2C3)c(N)c1 (stereo not drawn) | 6.1 | 2.0
N/C(=N\[N+](=O)[O-])Nc1ccc(NC(=O)C2CCCCC2)cc1 | -2.2 | i
Cc1cc(Cl)ccc1NC(=O)c1cn(C)c2ncccc12 | -2.5 | -8.3
COc1ccc(Cl)cc1NC(=O)C1c2cc(OC)c(OC)cc2C(=O)N2CCCCC12 (stereo not drawn) | -4.3 | 79.0*
Cn1cc(C(=O)NC2CCCCC2)c2cccnc21 | -3.3 | -6.6
CC(N)Cn1nc(C(F)(F)F)cc1C1CC1 (stereo not drawn) | / | -7.6
CC=C1CC(C)C(C)(O)C(=O)OCC2CCN3CCC(OC1=O)C23 (stereo not drawn) | -12.6 | /
S=C(SSC(=S)N1CCCCC1)N1CCCCC1 | / | 51.2*
CN1CCCN(Cc2c[nH]c3ccccc23)CC1 | -4.0 | -3.8
CCOc1ccc(NC(=O)N2CCC3(C2)C(=O)Nc2ccc(OC)cc23)cc1 (stereo not drawn) | -7.8 | 15.7
Cc1ccc(NC(=O)CN2C(=O)C(C)N=C(c3ccccc3)c3ccccc32)cc1Cl (stereo not drawn) | -21.2 | 52.0*
O=C1CCC(=O)N1C1CCCN2CCCCC12 (stereo not drawn) | / | -0.1
O=Cc1nc2ccccc2n1Cc1ccccc1 | -4.8 | 35.2
O=c1c2ccccc2nc(/C=C/c2cccc([N+](=O)[O-])c2)n1-c1ccccn1 | 91.0*! | 2.0
CCCn1cnnc1C1CCNCC1 | 4.9 | -8.4
CN(C)C(=O)Oc1ccc2c(c1)OC(=Cc1cc(Cl)cc3c1OCOC3)C2=O | 4.6 | 3.0
Cn1cc(CN2CCN(C(=O)Cc3cccs3)CC2)ccc1=O | -0.1 | -4.6
O=C1C2CCCN2C(c2ccccc2Cl)N1c1ccccn1 (stereo not drawn) | 0.0 | -2.7
COc1ccc2c(c1)C1(CCN(C(=O)c3cccc(Cl)c3)C1)C(=O)N2C (stereo not drawn) | -7.2 | 10.7
O=Cc1nc2ccccc2n1Cc1ccc(Cl)cc1Cl | -5.7 | 95.4*
